In all, about 1,100 compounds were measured (“Wnt reporter firefly/Renilla luciferase ratio relative to plate median”: median about 1.1, highest 2% from about 1.6 on). What follows is part of a selection rich in the highest values, with near analogues and random picks from the rest.
System: HEK293T (UBE3A T485A transfected, BAR Wnt reporter)
Experiment: Wnt reporter firefly/Renilla luciferase ratio relative to plate median (fold (linear ratio)); higher = more Wnt/beta-catenin reporter activation
Settings: 24 h
How it was run: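 Chemicals were robotically dosed at 0.01–100 uM for 24 h onto HEK293T cells, starting four hours after transfection with a BAR firefly luciferase Wnt reporter, TK-Renilla and an expression plasmid. The cells had been plated at 4500 cells/well in DMEM with 10% FBS at 37°C and 5% CO2. Following a Dual-Glo luciferase readout, the firefly/Renilla ratio served as the Wnt activity measure and raw Renilla as the cell health measure, both median-centred on each plate. Each value is the mean of four biological replicates.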

SMILES	Wnt reporter firefly/Renilla luciferase ratio (concentration: 0.1 uM)	Wnt reporter firefly/Renilla luciferase ratio (concentration: 1 uM)	Wnt reporter firefly/Renilla luciferase ratio (concentration: 10 uM)	Wnt reporter firefly/Renilla luciferase ratio (concentration: 100 uM)	Wnt reporter firefly/Renilla luciferase ratio (concentration: 0.01 uM)
CCOP(=S)(OCC)SCn1c(=O)oc2cc(Cl)ccc21 [Phosalone]	1.45	1.27	1.03	0.607	1.62
c1ccc2c(c1)Nc1ccccc1S2 [Phenothiazine]	1.08	1.01	0.726	0.188	
CN(C)C(=S)[S-].[Na+] [Sodium dimethyldithiocarbamate]	1.22	0.816	0.751	0.926	
CC(C)N1C(=O)N(c2ccccc2)CSC1=NC(C)(C)C [Buprofezin]	1.69	1.16	1.12	0.27	1.25
O=P(OC(CCl)CCl)(OC(CCl)CCl)OC(CCl)CCl	1.19	0.764	1.31	0.44	
Cc1ccc([N+](=O)[O-])cc1 [4-Nitrotoluene]	0.766	0.567	0.741	0.771	
Cn1sc(Cl)cc1=O [5-Chloro-2-methyl-3(2H)-isothiazolone]	1.28	1.07	1.07	0.458	
COc1cnc(OC)n2nc(NS(=O)(=O)c3c(OCC(F)F)cccc3C(F)(F)F)nc12 [Penoxsulam]	1.09	1.29	1.38	1.75	1.12
COP(=O)(OC)SCn1c(=O)oc2cc(Cl)cnc21 [Azamethiphos]	1.28	0.979	0.625	0.373	0.825
CN(C)C(=O)Cl [Dimethylcarbamoyl chloride]	0.982	1.32	1.35	1.31	
CN(C)C(=O)Nc1cccc(C(F)(F)F)c1 [Fluometuron]	1.43	1.1	0.996	1.04	1.3
Nc1ccc([N+](=O)[O-])cc1 [4-Nitroaniline]	1.19	0.817	0.602	0.574	
CCc1cccc(C)c1N(C(=O)CCl)C(C)COC (configuration not stated) [Metolachlor]	1.6	0.921	0.833	0.28	0.768
CC(C)N1C(=O)c2ccccc2NS1(=O)=O [Bentazone]	0.947	0.964	0.949	0.329	1.46
CNC(=S)[S-].O.O.O.[Na+] [Metam-sodium hydrate]	0.921	0.977	1.06	1.1	0.905
CCCCCCCc1ccc(O)cc1 [4-Heptylphenol]	0.655	0.978	1.2	1.01	
Cc1cc(N=Nc2ccccc2C)ccc1N [2-Amino-5-azotoluene]	1.18	0.968	1.06	0.582	
CNC(=O)Oc1cccc2c1OC(C)(C)O2 [Bendiocarb]	1.17	1.01	0.983	1.38	1.3
CCCCC(CC)COC(=O)c1ccccc1C(=O)OCC(CC)CCCC (configuration not stated) [Di(2-ethylhexyl) phthalate]	0.902	1.01	1.09	0.42	0.948
C[C@]12CCC(=O)C=C1CC[C@@H]1[C@@H]2CC[C@]2(C)C(=O)CC[C@@H]12 [4-Androstene-3,17-dione]	1.04	1.01	1.12	0.219	
[Cl-].[Cl-].[Hg+2] [Mercuric chloride]	1.21	1.07	1.69		

SMILES	Wnt reporter firefly/Renilla luciferase ratio (concentration: 0.1 uM)	Wnt reporter firefly/Renilla luciferase ratio (concentration: 1 uM)	Wnt reporter firefly/Renilla luciferase ratio (concentration: 10 uM)	Wnt reporter firefly/Renilla luciferase ratio (concentration: 100 uM)	Wnt reporter firefly/Renilla luciferase ratio (concentration: 0.01 uM)
ClC1=C(Cl)C2(Cl)C3C4OC4C(Cl)C3C1(Cl)C2(Cl)Cl (configuration not stated) [Heptachlor epoxide]	1.18	1.23	1.06	1.5	
O=C(O)c1c(Cl)ccc2cc(Cl)cnc12 [Quinclorac]	1.3	1.14	1.14	1.58	1.38
Cc1ccc(N)cc1 [4-Methylaniline]	1.14	1.18	1.34	1.79	
CCCC(=NOCC)C1=C(O)CC(CC(C)SCC)CC1=O (configuration not stated) [Sethoxydim]	1.07	1.15	1.2	0.758	1.27
C=C(C)C(=O)[O][Sn]([CH2]CCC)([CH2]CCC)[CH2]CCC [Tributyltin methacrylate]	0.639	0.638	0.679		
c1ccc(-c2ccccc2)cc1 [Biphenyl]	1.39	1.01	1.25	1.46	
CN(C)C(=S)[S-].CN(C)C(=S)[S-].[Zn+2] [Ziram]	1	0.732	0.577		
ClC1=C(Cl)[C@]2(Cl)[C@H]3[C@H]([C@@H]4C=C[C@H]3C4)[C@@]1(Cl)C2(Cl)Cl [Aldrin]	1.2	0.895	1.15	1.43	
C/C(=N\C#N)N(C)Cc1ccc(Cl)nc1 [Acetamiprid]	0.96	0.904	1.08	1.18	1.26
CC(C)(C)CC(C)(C)c1ccc(O)cc1 [4-(1,1,3,3-Tetramethylbutyl)phenol]	1.03	0.968	1.15	0.935	
Nc1ccc(Cl)cc1 [4-Chloroaniline]	1.15	1.08	0.914	0.367	
CN(C)C(=O)Nc1ccc(Cl)cc1 [Monuron]	0.888	0.901	1.09	1.04	
Clc1nc(Cl)nc(Nc2ccccc2Cl)n1 [Anilazine]	0.926	1.15	1.18	1.07	0.958
CCOP(=S)(OCC)Oc1nc(Cl)c(Cl)cc1Cl [Chlorpyrifos]	1.11	1.01	0.926	1.12	
N#CC(Br)(Br)C(N)=O [2,2-Dibromo-3-nitrilopropionamide]	1.26	1.24	1.3	1.23	
CN(C)c1ccccc1 [N,N-Dimethylaniline]	1.11	1.11	0.912	1.02	
O=[N+]([O-])c1ccc(Oc2ccc(Cl)cc2Cl)cc1 [Nitrofen]	1.04	0.882	1.01	1.28	
N#Cc1nn(-c2c(Cl)cc(C(F)(F)F)cc2Cl)c(N)c1S(=O)C(F)(F)F (configuration not stated) [Fipronil]	0.896	0.987	0.889	0.402	0.954
O=C(O)CNCP(=O)(O)O [Glyphosate]	1.38	1.39	1.04	1.75	1.29
CNC(=O)ON=C(SC)C(=O)N(C)C [Oxamyl]	1.22	1.11	1.43	0.291	1.55
CC(C)(C)C(O)(CCc1ccc(Cl)cc1)Cn1cncn1 (configuration not stated) [Tebuconazole]	1.04	0.915	0.972	0.461	
